Consider 1 sequence from publication PMC7862700, “An all-to-all approach to the identification of sequence-specific readers for epigenetic DNA modifications on cytosine”.

Holding throughout (assay): DAPPL (digital affinity profiling via proximity ligation, sequencing); 10 mM Tris-HCl pH 7.5, 50 mM NaCl, 1 mM DTT, 4% glycerol, room temperature, 30 min; GST-TFs on glutathione beads, 16-mer random dsDNA library, 0.1% formaldehyde crosslink after washing; high values mean tight binding
The target of one assay is T1, FEV (Homo sapiens, UniProt Q99581 1-238).
T1 sequence: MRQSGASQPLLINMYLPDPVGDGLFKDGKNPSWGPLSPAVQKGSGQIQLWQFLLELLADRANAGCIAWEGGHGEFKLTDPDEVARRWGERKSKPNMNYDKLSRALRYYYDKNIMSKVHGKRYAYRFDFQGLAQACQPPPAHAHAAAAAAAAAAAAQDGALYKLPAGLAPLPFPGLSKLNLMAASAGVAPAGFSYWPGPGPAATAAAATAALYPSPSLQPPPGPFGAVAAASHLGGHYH
The note with it: protein: recombinant; tags: N-terminal GST; dsDNA, one strand shown. The essentials:
(§1)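 In yeast, human transcription factors were expressed with a GST fusion, then pulled down on glutathione beads and given DNA barcodes. Pooled with a tag-only sample, they were exposed to 200 nmole of a 16-mer random double-stranded DNA library (Tris/NaCl/DTT/glycerol buffer, room temperature, 30 min), washed, crosslinked with 0.1% formaldehyde, proximity-ligated using BsaI/T4 ligase for 1 h at 37 °C, PCR-amplified and read on an Illumina NextSeq500. Each hexamer's frequency of reads for a factor, divided by the matching frequency for the tag-only sample, gives the binding signal.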

The target in the next assay is ETV5 (Homo sapiens, UniProt P41161 1-510). The settings on record: protein: recombinant; tags: N-terminal GST; dsDNA, one strand shown. In outline:
as §1

The next assay has as its target HSF1 (Homo sapiens, UniProt Q00613 1-529). The settings on record: protein: recombinant; tags: N-terminal GST; chain copies: 3; dsDNA, one strand shown. The essentials: as §1
A further assay addresses T2, SPIC (Homo sapiens, UniProt Q8N5J4 1-248).
T2 sequence: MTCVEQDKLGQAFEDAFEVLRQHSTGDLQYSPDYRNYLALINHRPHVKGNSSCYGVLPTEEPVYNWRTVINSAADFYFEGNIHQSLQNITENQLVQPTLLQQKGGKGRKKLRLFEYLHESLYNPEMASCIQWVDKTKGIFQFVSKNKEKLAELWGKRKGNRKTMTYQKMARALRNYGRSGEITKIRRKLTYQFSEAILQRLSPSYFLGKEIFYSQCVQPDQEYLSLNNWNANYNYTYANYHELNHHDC
The settings on record: protein: recombinant; tags: N-terminal GST; dsDNA, one strand shown. The essentials:
as §1

The target of another assay is ELF4 (Homo sapiens, UniProt Q99607 1-663). The settings on record: protein: recombinant; tags: N-terminal GST; dsDNA, one strand shown. In outline:
as §1

In the next assay the target is T3, ELK4 (Homo sapiens, UniProt P28324-2 1-405).
T3 sequence: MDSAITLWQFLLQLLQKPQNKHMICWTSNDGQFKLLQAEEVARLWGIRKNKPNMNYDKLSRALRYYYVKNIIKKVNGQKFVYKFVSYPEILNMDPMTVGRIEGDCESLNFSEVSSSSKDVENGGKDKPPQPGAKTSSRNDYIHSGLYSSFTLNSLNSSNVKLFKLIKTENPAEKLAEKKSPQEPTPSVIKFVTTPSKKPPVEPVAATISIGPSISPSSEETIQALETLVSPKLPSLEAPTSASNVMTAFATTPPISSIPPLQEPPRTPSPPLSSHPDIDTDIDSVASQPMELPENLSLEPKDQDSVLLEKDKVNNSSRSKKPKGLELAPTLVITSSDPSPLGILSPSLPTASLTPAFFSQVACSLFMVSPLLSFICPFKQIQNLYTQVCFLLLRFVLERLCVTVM
The settings on record: protein: recombinant; tags: N-terminal GST; dsDNA, one strand shown. In outline:
as §1

In a further assay the target is T4, ETV2 (Homo sapiens, UniProt O00321 1-342).
T4 sequence: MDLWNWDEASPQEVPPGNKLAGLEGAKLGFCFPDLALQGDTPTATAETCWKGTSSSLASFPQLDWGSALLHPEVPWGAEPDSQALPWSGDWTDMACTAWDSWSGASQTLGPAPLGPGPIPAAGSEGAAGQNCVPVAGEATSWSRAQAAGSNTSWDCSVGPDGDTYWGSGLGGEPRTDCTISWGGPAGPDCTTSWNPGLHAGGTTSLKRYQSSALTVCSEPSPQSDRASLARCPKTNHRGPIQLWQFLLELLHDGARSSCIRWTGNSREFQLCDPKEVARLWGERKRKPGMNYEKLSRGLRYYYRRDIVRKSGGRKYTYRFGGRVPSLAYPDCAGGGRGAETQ
The note with it: protein: recombinant; tags: N-terminal GST; dsDNA, one strand shown. The essentials:
as §1

Another assay concerns the target T5, ELF3 (Homo sapiens, UniProt P78545 1-371).
T5 sequence: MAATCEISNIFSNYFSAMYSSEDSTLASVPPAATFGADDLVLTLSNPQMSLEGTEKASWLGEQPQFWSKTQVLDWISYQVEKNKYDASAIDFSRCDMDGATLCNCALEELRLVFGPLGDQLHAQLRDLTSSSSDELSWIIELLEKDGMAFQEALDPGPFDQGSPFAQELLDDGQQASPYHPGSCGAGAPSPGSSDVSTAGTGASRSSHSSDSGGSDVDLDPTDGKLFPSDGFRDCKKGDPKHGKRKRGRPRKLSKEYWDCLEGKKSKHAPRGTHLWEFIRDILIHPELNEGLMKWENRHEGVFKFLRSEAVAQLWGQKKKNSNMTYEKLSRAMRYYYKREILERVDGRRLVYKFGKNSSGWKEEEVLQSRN
The note with it: protein: recombinant; tags: N-terminal GST; dsDNA, one strand shown. The essentials:
as §1

In a further assay the target is CRX (Homo sapiens, UniProt O43186 1-299). The settings on record: protein: recombinant; tags: N-terminal GST; dsDNA, one strand shown. In outline:
as §1

A further assay addresses ETV1 (Homo sapiens, UniProt P50549 1-477). The settings on record: protein: recombinant; tags: N-terminal GST; dsDNA, one strand shown. In outline:
as §1

The next assay deals with T6, ERF (Homo sapiens, UniProt P50548 1-548).
T6 sequence: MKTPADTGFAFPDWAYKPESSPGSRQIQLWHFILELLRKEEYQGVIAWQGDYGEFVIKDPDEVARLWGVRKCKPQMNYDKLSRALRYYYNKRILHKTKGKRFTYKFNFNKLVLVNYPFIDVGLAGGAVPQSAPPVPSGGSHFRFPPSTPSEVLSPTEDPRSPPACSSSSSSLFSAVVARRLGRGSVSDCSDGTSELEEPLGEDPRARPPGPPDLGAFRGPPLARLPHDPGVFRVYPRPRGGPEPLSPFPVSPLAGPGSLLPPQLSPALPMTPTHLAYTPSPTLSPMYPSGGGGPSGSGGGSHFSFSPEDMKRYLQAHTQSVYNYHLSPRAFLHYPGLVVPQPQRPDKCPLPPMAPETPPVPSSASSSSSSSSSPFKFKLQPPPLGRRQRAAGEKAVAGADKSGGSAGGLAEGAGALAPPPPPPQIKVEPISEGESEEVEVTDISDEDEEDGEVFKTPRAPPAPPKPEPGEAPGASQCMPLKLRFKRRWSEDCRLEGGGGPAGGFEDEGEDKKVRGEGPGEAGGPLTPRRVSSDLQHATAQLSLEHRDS
The settings on record: protein: recombinant; tags: N-terminal GST; dsDNA, one strand shown. In outline:
as §1

For a further assay, the target named is T7, ETV3L (Homo sapiens, UniProt Q6ZN32 1-361).
T7 sequence: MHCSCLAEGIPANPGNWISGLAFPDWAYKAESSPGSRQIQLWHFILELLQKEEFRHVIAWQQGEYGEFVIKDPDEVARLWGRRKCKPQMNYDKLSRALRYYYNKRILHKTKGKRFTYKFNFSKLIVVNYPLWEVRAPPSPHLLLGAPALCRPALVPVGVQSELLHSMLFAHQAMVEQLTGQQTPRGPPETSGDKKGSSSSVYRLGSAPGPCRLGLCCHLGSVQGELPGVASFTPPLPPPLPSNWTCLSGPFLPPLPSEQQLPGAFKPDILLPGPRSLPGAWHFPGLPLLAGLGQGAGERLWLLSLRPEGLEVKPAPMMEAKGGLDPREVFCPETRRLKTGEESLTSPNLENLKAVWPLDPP
The settings on record: protein: recombinant; tags: N-terminal GST; dsDNA, one strand shown. The essentials: as §1

In another assay the target is T8, ETS2 (Homo sapiens, UniProt P15036 1-469).
T8 sequence: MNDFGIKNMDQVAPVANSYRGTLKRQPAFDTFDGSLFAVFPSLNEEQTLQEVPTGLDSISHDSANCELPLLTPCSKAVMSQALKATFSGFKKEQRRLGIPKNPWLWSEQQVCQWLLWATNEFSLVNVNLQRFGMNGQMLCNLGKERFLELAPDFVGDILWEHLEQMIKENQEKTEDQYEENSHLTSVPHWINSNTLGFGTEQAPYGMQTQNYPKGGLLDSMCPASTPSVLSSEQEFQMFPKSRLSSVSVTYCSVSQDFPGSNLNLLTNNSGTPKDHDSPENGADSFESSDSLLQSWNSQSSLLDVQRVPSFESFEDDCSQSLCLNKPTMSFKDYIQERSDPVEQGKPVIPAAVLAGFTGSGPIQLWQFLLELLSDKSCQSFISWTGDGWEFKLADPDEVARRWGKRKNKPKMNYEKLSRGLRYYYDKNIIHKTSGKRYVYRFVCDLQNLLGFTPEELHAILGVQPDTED
The note with it: protein: recombinant; tags: N-terminal GST; dsDNA, one strand shown. In outline: as §1

For another assay, the target named is T9, SPDEF (Homo sapiens, UniProt O95238 1-335).
T9 sequence: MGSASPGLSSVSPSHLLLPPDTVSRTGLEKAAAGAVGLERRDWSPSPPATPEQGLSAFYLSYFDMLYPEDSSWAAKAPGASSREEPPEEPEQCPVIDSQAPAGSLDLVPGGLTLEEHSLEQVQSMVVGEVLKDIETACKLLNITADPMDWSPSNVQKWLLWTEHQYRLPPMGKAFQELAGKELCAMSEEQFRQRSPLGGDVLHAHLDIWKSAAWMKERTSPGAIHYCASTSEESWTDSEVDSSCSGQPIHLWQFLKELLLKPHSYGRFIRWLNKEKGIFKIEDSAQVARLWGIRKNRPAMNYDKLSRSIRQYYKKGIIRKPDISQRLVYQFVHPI
The settings on record: protein: recombinant; tags: N-terminal GST; dsDNA, one strand shown. In outline: as §1

Another assay deals with T10, ETV7 (Homo sapiens, UniProt Q9Y603 1-341).
T10 sequence: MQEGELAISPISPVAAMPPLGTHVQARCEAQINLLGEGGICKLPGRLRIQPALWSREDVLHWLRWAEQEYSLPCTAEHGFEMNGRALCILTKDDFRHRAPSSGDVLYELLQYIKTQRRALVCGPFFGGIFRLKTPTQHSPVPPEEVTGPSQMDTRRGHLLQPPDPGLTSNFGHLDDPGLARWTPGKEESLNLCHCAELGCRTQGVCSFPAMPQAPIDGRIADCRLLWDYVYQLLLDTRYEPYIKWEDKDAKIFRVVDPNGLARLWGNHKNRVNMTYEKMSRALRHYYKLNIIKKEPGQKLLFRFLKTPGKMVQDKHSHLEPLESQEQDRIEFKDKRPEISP
The settings on record: protein: recombinant; tags: N-terminal GST; dsDNA, one strand shown. In outline: as §1

For a further assay, the target named is T11, ELF5 (Homo sapiens, UniProt Q9UKW6-2 1-255).
T11 sequence: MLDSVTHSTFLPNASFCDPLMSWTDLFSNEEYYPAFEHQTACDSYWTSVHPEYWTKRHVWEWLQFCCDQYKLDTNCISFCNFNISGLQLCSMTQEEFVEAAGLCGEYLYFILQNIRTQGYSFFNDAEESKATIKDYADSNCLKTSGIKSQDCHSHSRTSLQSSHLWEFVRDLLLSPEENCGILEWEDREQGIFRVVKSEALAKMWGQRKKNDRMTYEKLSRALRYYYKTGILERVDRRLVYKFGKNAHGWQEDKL
The note with it: protein: recombinant; tags: N-terminal GST; dsDNA, one strand shown. In outline: as §1

A further assay addresses T12, ETV3 (Homo sapiens, UniProt P41162-2 1-143).
T12 sequence: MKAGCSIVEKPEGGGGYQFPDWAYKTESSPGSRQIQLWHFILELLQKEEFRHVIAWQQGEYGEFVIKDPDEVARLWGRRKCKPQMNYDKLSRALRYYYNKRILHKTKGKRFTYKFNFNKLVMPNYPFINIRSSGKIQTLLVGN
The note with it: protein: recombinant; tags: N-terminal GST; dsDNA, one strand shown. In outline: as §1

In the next assay the target is ETV6 (Homo sapiens, UniProt P41212 1-452). The settings on record: protein: recombinant; tags: N-terminal GST; dsDNA, one strand shown. In outline:
as §1

Sequence of ELF4 (Q99607 whole entry): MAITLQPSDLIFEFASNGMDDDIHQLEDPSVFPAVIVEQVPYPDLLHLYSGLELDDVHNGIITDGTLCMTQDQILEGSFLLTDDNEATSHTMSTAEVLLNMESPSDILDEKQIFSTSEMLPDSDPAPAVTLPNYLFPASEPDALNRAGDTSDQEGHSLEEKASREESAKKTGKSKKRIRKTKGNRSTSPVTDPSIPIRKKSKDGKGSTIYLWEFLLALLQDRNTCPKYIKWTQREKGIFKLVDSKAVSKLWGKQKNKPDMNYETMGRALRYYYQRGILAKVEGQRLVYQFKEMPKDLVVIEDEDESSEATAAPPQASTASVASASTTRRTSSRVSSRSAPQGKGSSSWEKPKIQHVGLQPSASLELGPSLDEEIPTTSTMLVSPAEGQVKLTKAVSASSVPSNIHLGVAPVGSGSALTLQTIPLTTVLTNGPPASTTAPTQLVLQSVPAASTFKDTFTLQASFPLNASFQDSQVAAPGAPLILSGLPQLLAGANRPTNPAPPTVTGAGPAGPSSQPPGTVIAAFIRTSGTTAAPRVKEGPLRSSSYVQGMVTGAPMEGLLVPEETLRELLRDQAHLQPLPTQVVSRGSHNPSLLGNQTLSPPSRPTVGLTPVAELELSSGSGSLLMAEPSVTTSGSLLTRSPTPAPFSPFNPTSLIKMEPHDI
Sequence of ETV5 (P41161 whole entry): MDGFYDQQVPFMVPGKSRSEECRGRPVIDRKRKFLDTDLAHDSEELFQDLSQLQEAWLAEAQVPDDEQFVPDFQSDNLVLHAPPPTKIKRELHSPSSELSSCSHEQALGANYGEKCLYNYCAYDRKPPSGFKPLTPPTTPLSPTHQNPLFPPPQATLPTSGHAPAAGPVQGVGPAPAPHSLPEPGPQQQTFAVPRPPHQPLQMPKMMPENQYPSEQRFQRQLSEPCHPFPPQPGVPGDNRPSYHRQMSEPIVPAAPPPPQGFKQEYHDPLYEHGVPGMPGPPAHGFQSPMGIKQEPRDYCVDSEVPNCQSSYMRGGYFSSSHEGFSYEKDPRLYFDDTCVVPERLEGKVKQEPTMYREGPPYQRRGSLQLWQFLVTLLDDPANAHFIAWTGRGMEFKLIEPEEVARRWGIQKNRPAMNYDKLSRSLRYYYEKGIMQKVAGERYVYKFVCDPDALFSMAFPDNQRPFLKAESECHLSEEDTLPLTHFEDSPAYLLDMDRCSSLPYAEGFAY
Sequence of ETV6 (P41212 whole entry): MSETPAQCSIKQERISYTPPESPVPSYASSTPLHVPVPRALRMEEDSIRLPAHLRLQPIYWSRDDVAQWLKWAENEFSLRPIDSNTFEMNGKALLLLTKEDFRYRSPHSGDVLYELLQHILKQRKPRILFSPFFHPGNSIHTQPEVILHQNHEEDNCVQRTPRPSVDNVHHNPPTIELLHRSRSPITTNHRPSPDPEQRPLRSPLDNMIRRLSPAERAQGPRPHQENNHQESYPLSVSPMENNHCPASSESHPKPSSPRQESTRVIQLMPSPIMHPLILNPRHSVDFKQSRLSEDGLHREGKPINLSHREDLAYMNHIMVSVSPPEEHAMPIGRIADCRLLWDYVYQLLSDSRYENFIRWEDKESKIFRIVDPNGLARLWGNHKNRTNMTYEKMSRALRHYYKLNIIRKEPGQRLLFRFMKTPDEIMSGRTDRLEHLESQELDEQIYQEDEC
Sequence of CRX (O43186 whole entry): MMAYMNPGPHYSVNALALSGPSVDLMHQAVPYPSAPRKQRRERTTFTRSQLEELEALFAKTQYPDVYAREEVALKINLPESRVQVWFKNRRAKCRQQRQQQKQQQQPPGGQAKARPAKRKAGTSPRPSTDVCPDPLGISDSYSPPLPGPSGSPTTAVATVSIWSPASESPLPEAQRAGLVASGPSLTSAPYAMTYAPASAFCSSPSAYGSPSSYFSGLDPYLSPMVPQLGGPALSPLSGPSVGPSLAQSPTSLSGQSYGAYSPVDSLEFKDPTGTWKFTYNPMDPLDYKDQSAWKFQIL
Sequence of ETV1 (P50549 whole entry): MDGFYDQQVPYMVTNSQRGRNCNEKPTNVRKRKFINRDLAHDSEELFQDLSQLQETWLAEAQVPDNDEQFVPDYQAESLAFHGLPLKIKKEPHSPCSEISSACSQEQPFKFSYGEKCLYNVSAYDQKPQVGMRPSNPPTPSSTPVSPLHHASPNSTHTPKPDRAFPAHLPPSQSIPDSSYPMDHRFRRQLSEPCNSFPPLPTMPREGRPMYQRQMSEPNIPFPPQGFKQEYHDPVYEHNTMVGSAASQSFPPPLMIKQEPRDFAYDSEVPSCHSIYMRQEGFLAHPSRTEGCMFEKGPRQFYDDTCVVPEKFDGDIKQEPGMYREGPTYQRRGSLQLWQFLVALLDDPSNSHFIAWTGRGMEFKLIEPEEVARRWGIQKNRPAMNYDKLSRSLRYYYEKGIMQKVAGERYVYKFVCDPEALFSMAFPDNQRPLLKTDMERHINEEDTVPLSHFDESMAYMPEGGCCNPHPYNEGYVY
Sequence of HSF1 (Q00613 whole entry): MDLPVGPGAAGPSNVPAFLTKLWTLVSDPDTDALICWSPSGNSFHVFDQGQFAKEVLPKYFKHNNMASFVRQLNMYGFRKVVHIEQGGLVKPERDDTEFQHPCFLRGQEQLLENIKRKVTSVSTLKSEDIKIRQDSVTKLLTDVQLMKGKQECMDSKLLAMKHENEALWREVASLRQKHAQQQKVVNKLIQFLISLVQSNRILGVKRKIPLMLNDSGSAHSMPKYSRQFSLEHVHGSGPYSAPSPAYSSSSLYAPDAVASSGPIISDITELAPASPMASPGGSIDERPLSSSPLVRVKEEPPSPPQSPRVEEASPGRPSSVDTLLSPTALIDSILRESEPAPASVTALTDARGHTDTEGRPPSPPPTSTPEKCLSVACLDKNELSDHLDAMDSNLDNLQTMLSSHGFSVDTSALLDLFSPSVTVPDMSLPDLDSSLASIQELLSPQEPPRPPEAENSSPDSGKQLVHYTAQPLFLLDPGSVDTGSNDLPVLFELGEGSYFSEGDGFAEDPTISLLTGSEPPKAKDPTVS

For the sequence ACTTTT, the binding signal with FEV is 1.25 fold enrichment (6-mer frequency, TF over GST control); with ETV5, 1.27 fold enrichment (6-mer frequency, TF over GST control); in the assay with HSF1 it was 1.25 fold enrichment (6-mer frequency, TF over GST control); in the assay with SPIC, 1.35 fold enrichment (6-mer frequency, TF over GST control); in the assay with ELF4 it was 1.32 fold enrichment (6-mer frequency, TF over GST control); with ELK4, 1.25 fold enrichment (6-mer frequency, TF over GST control). In addition, the binding signal was 1.25 fold enrichment (6-mer frequency, TF over GST control) with ETV2; 1.45 fold enrichment (6-mer frequency, TF over GST control) in the assay with ELF3; 1.25 fold enrichment (6-mer frequency, TF over GST control) with CRX; 1.32 fold enrichment (6-mer frequency, TF over GST control) with ETV1; 1.26 fold enrichment (6-mer frequency, TF over GST control) with ERF; 1.25 fold enrichment (6-mer frequency, TF over GST control) with ETV3L. In addition, the binding signal was 1.25 fold enrichment (6-mer frequency, TF over GST control) in the assay with ETS2; 1.25 fold enrichment (6-mer frequency, TF over GST control) with SPDEF; 1.36 fold enrichment (6-mer frequency, TF over GST control) in the assay with ETV7; 1.26 fold enrichment (6-mer frequency, TF over GST control) with ELF5; 1.31 fold enrichment (6-mer frequency, TF over GST control) with ETV3; 1.34 fold enrichment (6-mer frequency, TF over GST control) with ETV6.
